# Assay results published in PubChem BioAssay AID1476 (National Center for Advancing Translational Sciences (NCATS), 2009).
# The campaign covered roughly 200,000 compounds. About 4,500 (2.2%) were called active. Roughly 12% stayed inconclusive and do not appear here. The sample holds actives, similar compounds and a random draw of the others, so the mix is not that of the screen. Calls follow the shape of the dose curve; as a rule, active = well fitted inhibition curve with a large enough effect; inconclusive = small, poorly fitted or top-dose-only effect, or effect the other way; inactive = flat fitted curve, though single readings scatter.
# Target: Cruzipain (Trypanosoma cruzi) (UniProt P25779)
# Sequence (P25779 123-467 limits assumed): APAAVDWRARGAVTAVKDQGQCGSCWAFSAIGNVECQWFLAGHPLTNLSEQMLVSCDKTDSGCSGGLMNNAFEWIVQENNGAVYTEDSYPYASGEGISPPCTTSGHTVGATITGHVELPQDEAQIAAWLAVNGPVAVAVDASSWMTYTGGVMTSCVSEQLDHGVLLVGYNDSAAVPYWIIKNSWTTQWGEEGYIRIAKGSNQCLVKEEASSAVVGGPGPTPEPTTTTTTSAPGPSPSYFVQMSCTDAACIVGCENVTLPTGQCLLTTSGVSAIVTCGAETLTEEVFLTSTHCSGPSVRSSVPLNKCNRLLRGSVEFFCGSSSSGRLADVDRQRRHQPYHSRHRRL
# Assay: qHTS Assay for Promiscuous and Specific Inhibitors of Cruzain (without detergent); also: nearly all actives have a fitted effect of over 40% in size;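 as to max response, negative = inhibition: plate controls were enzyme without inhibitor for no effect and buffer without enzyme for full effect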
# Conditions: purified cruzain, Z-FR-AMC fluorescence, no detergent
# Outline: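 Detergent-free condition (0.00005% Triton X-100) in acetate buffer pH 5.5 with DTT. 1.5 nM enzyme and compound were pre-mixed 15 min, then 2 uM Z-FR-AMC substrate added; reaction progress from fluorescence change between first and third reads (60 s).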
# Potency is read from the fitted curve at half-maximal effect.
SMILES,"max response, negative = inhibition",Potency
COc1ccc(C2=NS(=O)(=O)N(C)C(C(=O)NC(C)c3ccccc3)=C2)cc1 (configuration not stated),-27.6% (inactive),–
COC(=O)C(C)Oc1ccc2c(-c3cccc([N+](=O)[O-])c3)cc(=O)oc2c1 (configuration not stated),0.187% (inactive),–
COc1ccc(C(=O)c2c(C)oc3cc([N+](=O)[O-])c(O)c([N+](=O)[O-])c23)cc1,-3.8% (inactive),–
Cc1c(Cl)cccc1NC(=O)C1CCCN(C(=O)c2cnn(-c3ccccc3)c2-n2cccc2)C1 (configuration not stated),17.7% (inactive),–
COc1ccccc1CN1CCC(CNC(=O)c2cnn(-c3cccc(Cl)c3)c2C2CCN(C(=O)OC(C)(C)C)CC2)CC1,4.5% (inactive),–
COc1ccc(CCNc2nc3c(-c4cccc(F)c4)nnn3c3ccccc23)cc1OC,16.6% (inactive),–
CCOc1cccc(NC(=O)c2ccc(F)c(S(=O)(=O)N(CC)c3cccc(C)c3)c2)c1,-18% (inactive),–
O=C(Nc1ccccc1)c1nnsc1S(=O)(=O)c1ccc(Cl)cc1,-8.46% (inactive),–
Clc1ccccc1SCc1nc2ccccc2[nH]1,-0.47% (inactive),–
CCOc1ccc(NC(=O)CSc2nc3c(c(=O)n2-c2ccccc2OC)SCC3)cc1,-2.8% (inactive),–
O=C(CC(NCc1cccnc1)C(=O)O)Nc1ccc(O)cc1 (configuration not stated),7.85% (inactive),–
COc1ccc(OCCCC(=O)NCCc2ccccc2)cc1,-1.93% (inactive),–
O=C(COc1ccccc1Cl)Nc1ccc2nc(SCC(=O)N3CCCC3)sc2c1,-3.05% (inactive),–
COc1cccc(CNc2nccn(-c3ccc(OC)c(OC)c3)c2=O)c1,4.88% (inactive),–
O=C(Nc1cc2c3c(c1)C1CCCC1CN3CC1CCCC21)c1ccc([N+](=O)[O-])cc1 (configuration not stated),–,25.1 µM (active)
Fc1ccc2nc(Nc3nc4c(s3)CCCC4)sc2c1,–,31.6 µM (active)
O=C(CSc1nc2ccccc2nc1Cc1ccccc1)N1CCCCC1,-0.222% (inactive),–
CN(C)c1ccnc(Oc2ccc(F)cc2)c1C#N,-8.17% (inactive),–
O=c1cc(CN2CCN(S(=O)(=O)/C=C/c3ccccc3)CC2)c2ccc(O)cc2o1,-11.9% (inactive),–
O=C(Nc1ccc2c(c1)OCO2)c1sc2cc(Cl)ccc2c1Cl,–,10 µM (active)
CCc1nnc(NC(=O)CSc2nc3c(c(=O)n2-c2ccccc2OC)SCC3)s1,–,12.6 µM (active)
Cc1ccc(NC(=O)CN2C(=O)C(c3ccc(F)cc3)=NC23CCCCCC3)c(C)c1,4.08% (inactive),–

SMILES,"max response, negative = inhibition",Potency
CN(Cc1ccccc1)C(=O)c1cc2c(=O)n(C)c3ccccc3c2s1,3.44% (inactive),–
O=C(COc1ccc(Cl)cc1)Nc1ccccc1OCc1cc(=O)n2ccccc2n1,-0.406% (inactive),–
CCCCN(C)CCC(=O)Nc1ccc(Cl)cc1,-0.803% (inactive),–
COC(=O)c1cnc(N2CCN(c3ccccc3OC)CC2)c2ccccc12,5.66% (inactive),–
COc1ccc(NC(=O)CSc2nc3ncccc3[nH]2)c(OC)c1,-7.09% (inactive),–
Cc1cc(-c2csc(N)n2)c(C)n1-c1ccccc1,–,25.1 µM (active)
COc1ccc(CC(=O)Nc2ccc(-c3nc4ccccc4s3)c(C)c2)cc1,7.02% (inactive),–
Cc1ccc(C(=O)Nc2cc3c(cc2N2CCCC2)n(C)c(=O)c(=O)n3C)cc1,-9.28% (inactive),–
Cc1ccc(-n2ncc3c(=O)n(Cc4cccc(C(F)(F)F)c4)cnc32)cc1C,6.16% (inactive),–
Cc1nnc(NCc2ccccc2)c2c1nnn2Cc1ccc(F)cc1,10.1% (inactive),–
COc1ccc(OC)c(Nc2nc(-c3ccc(O)c(O)c3)cs2)c1,-16.7% (inactive),–
CCOc1cc(/C=C2/N=C(c3ccc(C(C)(C)C)cc3)OC2=O)cc(Cl)c1OS(C)(=O)=O,1.67% (inactive),–
Cc1ccc2c(c1)N(C(=O)Nc1ccc(Br)cc1F)CCO2,5.17% (inactive),–
NC(=O)N1CCCC1C(=O)Nc1ccc(Cl)c(Cl)c1 (configuration not stated),-7.92% (inactive),–
CN1CCN(C(CNC(=O)c2ccccc2F)c2ccc3c(c2)OCO3)CC1 (configuration not stated),7.63% (inactive),–
CC(C)C(=O)Nc1cccc(C(=O)Nc2ccc3c(c2)OCO3)c1,-8.97% (inactive),–
COc1ccc(Oc2coc3cc(OC(=O)c4cncc(Br)c4)ccc3c2=O)cc1,-23.9% (inactive),–
Cc1ccc(Nc2nnc(SCC(=O)c3cc4ccccc4o3)s2)cc1C,–,15.8 µM (active)
CCOC(=O)c1cccc(NS(=O)(=O)c2cn(C)c(C)n2)c1,6.22% (inactive),–
CC(C)c1ccc(NC(=O)Cn2nnc(C(=O)NCCc3ccccc3)c2N)cc1,–,3.16 µM (active)
Cc1ccc(CCNC(=O)c2ccc(CS(=O)(=O)Cc3cccc(C)c3)o2)cc1,19.9% (inactive),–
Cc1ccc(-n2c(SCC(=O)Nc3ncc(Cl)cc3Cl)nc3ccccc32)cc1,–,20 µM (active)

SMILES,"max response, negative = inhibition",Potency
O=C(COc1ccccc1F)NNC(=O)c1ccc(N2CCCCC2)c([N+](=O)[O-])c1,-11.1% (inactive),–
O=C(Nc1c2c(nc3ccccc13)CCCC2)c1ccccc1Br,6.61% (inactive),–
Cc1cccc(NC(c2cccc(F)c2)c2ccc3ccc(C)nc3c2O)n1 (configuration not stated),9.47% (inactive),–
O=C(Nc1nnc(SCc2ccccc2)s1)c1ccco1,-28.7% (inactive),–
COc1ccc(-c2nn3c(=O)cc(CN4CCN(C(=O)c5ccc(OC)c(OC)c5)CC4)nc3s2)cc1,-11% (inactive),–
COc1ccc(-n2ccnc(NCCc3ccc(Cl)cc3)c2=O)cc1OC,16.8% (inactive),–
COc1cc(Br)cc2cc(S(=O)(=O)c3ccccc3)c(=O)oc12,-12.9% (inactive),–
COc1ccc(C)cc1NC(=O)C(OC(=O)c1cccc(S(=O)(=O)N(C)c2ccccc2)c1)c1ccccc1 (configuration not stated),–,7.94 µM (active)
Oc1c(C(c2ccc(F)cc2)N2CCN(Cc3ccccc3)CC2)sc2nc(-c3ccco3)nn12 (configuration not stated),1.08% (inactive),–
Cc1ccc(-c2nnc(Nc3cccc(Br)c3)c3ccccc23)cc1S(=O)(=O)NCC1CCCO1 (configuration not stated),-20.7% (inactive),–
Cc1sc2ncnc(Sc3nc4ccccc4s3)c2c1C,-16.3% (inactive),–
N#Cc1c(NC(=O)CSc2nc3ccccc3c(=O)n2Cc2ccco2)sc2c1CCCC2,–,10 µM (active)
CN(C(=O)CSc1nc(C2CC2)nc2ccccc12)c1nc(-c2ccccc2)cs1,–,3.16 µM (active)
Cc1ccc(C)n1-c1nnc(N2CCC(C(=O)NCc3ccc(F)cc3)CC2)s1,5.22% (inactive),–
COc1ccc(CCC(=O)NCCc2csc(-c3ccc(Cl)cc3)n2)cc1,28.2% (inactive),–
O=C(Nc1cccc([N+](=O)[O-])c1)c1ccc2c(c1)OCO2,4.82% (inactive),–
COc1ccc(C(=O)CSc2nnc(NC(=O)C3CC(=O)N(c4cccc(OC)c4)C3)s2)cc1 (configuration not stated),-5.43% (inactive),–
O=C(CSc1nc2ccccc2o1)N1CCN(c2ccccc2)CC1,-4.7% (inactive),–
Cc1ccccc1CNC(=O)c1ccc(NC(=O)N2CCCCc3ccccc32)cc1,-9.89% (inactive),–
COc1ccccc1C1=Nc2cccc3cccc(c23)N1,–,12.6 µM (active)
O=C(NCCc1ccccc1)c1ccc2c(c1)N(Cc1ccccc1)C(=O)c1ccccc1S2(=O)=O,–,20 µM (active)
Cc1occc1C(=O)Nc1nnc(-c2ccncc2)s1,-3.11% (inactive),–

SMILES,"max response, negative = inhibition",Potency
O=c1cc(-c2ccccc2)n2c(SCc3ccccc3)nnc2[nH]1,-3.24% (inactive),–
Cc1ccc(NC(=O)CSc2nc3c(c(=O)[nH]2)CN(Cc2ccc4c(c2)OCO4)CC3)cc1C,-8.7% (inactive),–
CC(C)NC(=O)C(=O)NCCN1CCN(S(=O)(=O)c2ccc(Cl)cc2)CC1,-2.28% (inactive),–
COc1ccc(OC)c(-c2csc(-c3c(N)c(C(=O)c4ccccc4)n4ccccc34)n2)c1,-9.44% (inactive),–
CCOc1ccc(N(CC)S(=O)(=O)N2CCCC(C(=O)NCc3ccc(SC)cc3)C2)cc1 (configuration not stated),16% (inactive),–
Cc1ccc2nc(/C(C#N)=C/c3ccccc3F)[nH]c2c1,-17.7% (inactive),–
CC(C)C12CN3CC(C(C)C)(CN(C1)C3c1ccc(OCc3ccccc3)cc1)C2=O (configuration not stated),10.1% (inactive),–
COc1ccc(-c2[nH]c3c(c2-c2c(-n4cccc4)n(C)c(=O)n(C)c2=O)c(=O)n(C)c(=O)n3C)cc1,-3.26% (inactive),–
N#Cc1nc(/C=C/c2ccc(F)cc2)oc1NC1CCCCC1,-7.33% (inactive),–
Cc1ccc(S(=O)(=O)n2nc(C)c(S(=O)(=O)N3CCCCCC3)c2C)cc1,-10.4% (inactive),–
Cc1nc(NC(=O)CN(C)S(=O)(=O)c2ccc(Cl)cc2)sc1C,-3.63% (inactive),–
COc1ccc(NC(=O)Cn2c(=O)n(CCC(C)C)c(=O)c3cccnc32)cc1Cl,-5% (inactive),–
CC(=O)c1ccc(NS(=O)(=O)c2ccc(-c3cc(C)no3)s2)cc1,-22.1% (inactive),–
COc1cc(NC(=O)Nc2ccc(C)cc2)cc([N+](=O)[O-])c1,-24.4% (inactive),–
CC(C)=CC(=O)Nc1nnc(-c2ccc(F)cc2)s1,–,12.6 µM (active)
COCCn1c(=O)c(-c2cccs2)nc2cncnc21,2.13% (inactive),–
COC(=O)c1ccc(CSc2nc3ccccc3c(=O)n2-c2cccc(OC)c2)o1,–,25.1 µM (active)
COc1ccc(C2=NC(c3ccncc3)=Nc3ccc(Br)cc3N2)cc1,11.4% (inactive),–
O=C(c1ccccc1)N1CCN(c2ccc([N+](=O)[O-])c(NCc3ccco3)c2)CC1,-12.2% (inactive),–
Cc1ccc(-c2nc3ccccn3c2Nc2c(C)cccc2C)o1,0.509% (inactive),–
Cc1cc(=O)[nH]c(SCC(=O)N2c3ccccc3CC2C)n1 (configuration not stated),-2.54% (inactive),–
